PubChem BioAssay AID1159580 (chemical genetic matrix, 2015)
Out of some 5,500 compounds screened, about 2,000 (36%) were called active. Not shown: some 18% with an inconclusive outcome. Rule as the data show it: active = normalized growth mostly below about 0.91 (no sharp cut-off); inconclusive = no clear call, values can overlap the other calls; inactive = mostly above about 0.92. This is one part of the list.

Experiment: chemical genetic growth profiling, strain panel (AID 1159580);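 also: tested at 20 µM; growth read once vehicle control cultures reached saturation at 30 °C; 1 = growth at the plate median or of vehicle wells; lower values mean less growth of the strain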
Conditions: growth OD

Measured: normalized growth

C=C[C@@]1(C)CC(=O)[C@@]2(O)[C@](C)(O1)[C@@H](OC(C)=O)[C@@H](O)C1C(C)(C)CC[C@H](O)[C@@]12C (some centres not stated)
inactive: S. cerevisiae deletion strains, locus YJR075W, strain HOC1, stronger effect = lower value 0.997 | S. cerevisiae deletion strains, locus YKL009W, strain mrt4, stronger effect = lower value 0.964 | S. cerevisiae deletion strains, locus YKL068W, stronger effect = lower value 0.992 | S. cerevisiae deletion strains, locus YKL085W, strain MDH1 (second series), stronger effect = lower value 0.966 | S. cerevisiae deletion strains, locus YKL085W, strain MDH1, stronger effect = lower value 0.966 | S. cerevisiae deletion strains, locus YKL160W, strain elf1, stronger effect = lower value 0.963 | S. cerevisiae deletion strains, locus YKL190W, strain CNB1, stronger effect = lower value 0.99 | S. cerevisiae deletion strains, locus YKR001C, strain vps1, stronger effect = lower value 0.984 | S. cerevisiae deletion strains, locus YKR026C, strain gcn3, stronger effect = lower value 0.997 | S. cerevisiae deletion strains, locus YKR091W, strain srl3, stronger effect = lower value 0.971 | S. cerevisiae deletion strains, locus YLL001W, strain dnm1, stronger effect = lower value 1.02 | S. cerevisiae deletion strains, locus YLL026W, stronger effect = lower value 0.964 | S. cerevisiae deletion strains, locus YLL041C, strain sdh2, stronger effect = lower value 0.969 | S. cerevisiae deletion strains, locus YLR027C, strain aat2, stronger effect = lower value 0.98 | S. cerevisiae deletion strains, locus YLR039C, strain RIC1, stronger effect = lower value 0.939 | S. cerevisiae deletion strains, locus YLR058C, strain SHM2, stronger effect = lower value 0.982 | S. cerevisiae deletion strains, locus YLR102C, strain apc9, stronger effect = lower value 0.974 | S. cerevisiae deletion strains, locus YLR113W, strain HOG1, stronger effect = lower value 0.955 | S. cerevisiae deletion strains, locus YLR221C, strain rsa3, stronger effect = lower value 1.03 | S. cerevisiae deletion strains, locus YLR258W, strain gsy2, stronger effect = lower value 0.965 | S. cerevisiae deletion strains, locus YLR262C, strain YPT6 (second series), stronger effect = lower value 0.968 | S. cerevisiae deletion strains, locus YLR262C, strain YPT6, stronger effect = lower value 0.894 | S. cerevisiae deletion strains, locus YLR268W, strain sec22, stronger effect = lower value 1.07 | S. cerevisiae deletion strains, locus YLR320W, strain mms22, stronger effect = lower value 1.01 | S. cerevisiae deletion strains, locus YLR330W, strain CHS5, stronger effect = lower value 0.989 | S. cerevisiae deletion strains, locus YLR342W, strain FKS1 (second series), stronger effect = lower value 0.987 | S. cerevisiae deletion strains, locus YLR342W, strain FKS1, stronger effect = lower value 0.991 | S. cerevisiae deletion strains, locus YLR357W, strain rsc2, stronger effect = lower value 0.987 | S. cerevisiae deletion strains, locus YLR370C, strain arc18, stronger effect = lower value 0.978 | S. cerevisiae deletion strains, locus YLR371W, strain rom2, stronger effect = lower value 0.968 | S. cerevisiae deletion strains, locus YLR384C, strain iki3, stronger effect = lower value 0.993 | S. cerevisiae deletion strains, locus YLR418C, strain cdc73, stronger effect = lower value 0.99 | S. cerevisiae deletion strains, locus YML016C, strain PPZ1, stronger effect = lower value 0.991 | S. cerevisiae deletion strains, locus YML032C, strain rad52, stronger effect = lower value 1.01 | S. cerevisiae deletion strains, locus YML120C, strain ndi1, stronger effect = lower value 0.989 | S. cerevisiae deletion strains, locus YML124C, strain tub3, stronger effect = lower value 0.983 | S. cerevisiae deletion strains, locus YMR058W, strain fet3, stronger effect = lower value 0.982 | S. cerevisiae deletion strains, locus YMR078C, strain ctf18, stronger effect = lower value 0.985 | S. cerevisiae deletion strains, locus YMR125W, strain sto1, stronger effect = lower value 0.974 | S. cerevisiae deletion strains, locus YMR129W, stronger effect = lower value 0.965 | S. cerevisiae deletion strains, locus YMR205C, strain PFK2, stronger effect = lower value 0.998 | S. cerevisiae deletion strains, locus YMR223W, strain ubp8, stronger effect = lower value 0.98 | S. cerevisiae deletion strains, locus YMR231W, strain pep5, stronger effect = lower value 0.992 | S. cerevisiae deletion strains, locus YMR263W, strain SAP30, stronger effect = lower value 0.992 | S. cerevisiae deletion strains, locus YMR307W, strain GAS1, stronger effect = lower value 1 | S. cerevisiae deletion strains, locus YNL067W, strain RPL9B, stronger effect = lower value 1.01 | S. cerevisiae deletion strains, locus YNL071W, strain lat1, stronger effect = lower value 0.988 | S. cerevisiae deletion strains, locus YNL128W, strain TEP1, stronger effect = lower value 0.965 | S. cerevisiae deletion strains, locus YNL153C, strain GIM3, stronger effect = lower value 1.01 | S. cerevisiae deletion strains, locus YNL183C, strain NPR1, stronger effect = lower value 0.933 | S. cerevisiae deletion strains, locus YNL209W, strain ssb2, stronger effect = lower value 0.992 | S. cerevisiae deletion strains, locus YNL233W, strain BNI4, stronger effect = lower value 1.01 | S. cerevisiae deletion strains, locus YNL248C, strain rpa49, stronger effect = lower value 0.919 | S. cerevisiae deletion strains, locus YNL250W, strain rad50, stronger effect = lower value 0.972 | S. cerevisiae deletion strains, locus YNL271C, strain bni1, stronger effect = lower value 0.987 | S. cerevisiae deletion strains, locus YNL298W, strain CLA4, stronger effect = lower value 0.959 | S. cerevisiae deletion strains, locus YNL307C, strain MCK1, stronger effect = lower value 0.996 | S. cerevisiae deletion strains, locus YNL322C, strain KRE1 (second series), stronger effect = lower value 0.939 | S. cerevisiae deletion strains, locus YNL322C, strain KRE1, stronger effect = lower value 0.994 | S. cerevisiae deletion strains, locus YNR049C, strain mso1, stronger effect = lower value 0.959 | S. cerevisiae deletion strains, locus YNR052C, strain pop2, stronger effect = lower value 0.984 | S. cerevisiae deletion strains, locus YOL006C, strain TOP1, stronger effect = lower value 0.997 | S. cerevisiae deletion strains, locus YOL012C, strain htz1 1.15 | S. cerevisiae deletion strains, locus YOL147C, strain pex11, stronger effect = lower value 0.999 | S. cerevisiae deletion strains, locus YOR001W, strain rrp6, stronger effect = lower value 1.03 | S. cerevisiae deletion strains, locus YOR061W, strain CKA2, stronger effect = lower value 0.972 | S. cerevisiae deletion strains, locus YOR069W, strain VPS5, stronger effect = lower value 0.993 | S. cerevisiae deletion strains, locus YOR070C, strain gyp1, stronger effect = lower value 0.986 | S. cerevisiae deletion strains, locus YOR080W, strain dia2, stronger effect = lower value 0.973 | S. cerevisiae deletion strains, locus YOR083W, strain WHI5, stronger effect = lower value 0.92 | S. cerevisiae deletion strains, locus YOR106W, strain vam3, stronger effect = lower value 0.919 | S. cerevisiae deletion strains, locus YOR136W, strain idh2, stronger effect = lower value 0.978 | S. cerevisiae deletion strains, locus YOR144C, strain elg1, stronger effect = lower value 0.991 | S. cerevisiae deletion strains, locus YOR184W, strain ser1, stronger effect = lower value 0.978 | S. cerevisiae deletion strains, locus YOR231W, strain MKK1, stronger effect = lower value 0.966 | S. cerevisiae deletion strains, locus YOR265W, strain rbl2, stronger effect = lower value 0.988 | S. cerevisiae deletion strains, locus YOR270C, strain vph1, stronger effect = lower value 0.94 | S. cerevisiae deletion strains, locus YOR290C, strain snf2, stronger effect = lower value 0.955 | S. cerevisiae deletion strains, locus YOR316C, strain cot1, stronger effect = lower value 0.984 | S. cerevisiae deletion strains, locus YPL051W, strain arl3, stronger effect = lower value 0.97 | S. cerevisiae deletion strains, locus YPL055C, strain LGE1, stronger effect = lower value 0.998 | S. cerevisiae deletion strains, locus YPL078C, strain atp4, stronger effect = lower value 0.955 | S. cerevisiae deletion strains, locus YPL106C, strain sse1, stronger effect = lower value 0.955 | S. cerevisiae deletion strains, locus YPL240C, strain hsp82, stronger effect = lower value 0.987 | S. cerevisiae deletion strains, locus YPL241C, strain CIN2, stronger effect = lower value 0.989 | S. cerevisiae deletion strains, locus YPL256C, strain CLN2, stronger effect = lower value 0.973 | S. cerevisiae deletion strains, locus YPR119W, strain clb2, stronger effect = lower value 0.978 | S. cerevisiae deletion strains, locus YPR141C, strain kar3, stronger effect = lower value 0.975 | S. cerevisiae deletion strains, locus YPR163C, strain tif3, stronger effect = lower value 0.993 | S. cerevisiae deletion strains, locus YPR167C, strain met16, stronger effect = lower value 0.986 | S. cerevisiae deletion strains, strain wtn01, stronger effect = lower value 0.997 | S. cerevisiae strains, strain wild type, stronger effect = lower value 0.984
